In PubChem BioAssay one finds outcome, potentiation and activation data, which are given here for 15 compounds.

The structures appear in SMILES notation. For part of these data: Results with a measured potency or affinity are listed apart. The source made the active and inactive calls.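 How the source made its calls, unless noted: active means calcium signal cut by more than 3 SD below the full-agonist control yet still positive, in both repeats and the earlier primary screen; inactive means the rest.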

Experiment [1] relates to TRPC4 beta (transient receptor potential cation channel C4), mouse. Description: activators of mouse TRPC4 channel, confirmation, cell-based, Fluo4 calcium, HEK293 TRPC4beta/mu-opioid, duplicates, 10 µM (AID 2426;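 active means fluorescence ratio normalized to control raised more than 50% in primary screen plus both repeat runs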). As to conditions: Fluo4 calcium fluorescence, at 10 µM; hits give high values.
In experiment [2] the test system is transient receptor potential cation channel C4 beta (TRPC4), mouse. Description: activators of mouse TRPC4 channel, confirmation, cell-based, second round, Fluo4, HEK293 TRPC4beta/mu-opioid, 1 µM (AID 2461;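 active means primary screen active and over 50% activation in each of two duplicate runs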). The note with it: Fluo4 calcium fluorescence, at 1 µM; hits give high values.
Experiment [3] relates to TRPC4 (transient receptor potential cation channel C4 beta), mouse. Description: positive allosteric modulators of mouse TRPC4, confirmation, cell-based, second round, Fluo-4, HEK293 TRPC4beta/mu-opioid, 1 µM (AID 2554;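 active means primary screen hit whose fluorescence ratio, in both repeats, exceeds the weak agonist control mean by 3 SD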). The note with it: DAMGO EC20, Fluo-4 calcium flux, at 1 µM; hits give high values. For orientation: Calcium assays in cells follow changes in intracellular calcium, usually with a dye or a luminescent sensor.

For experiment [4], the system named is TRPC4 beta (transient receptor potential cation channel C4), mouse. Briefly: positive allosteric modulators of mouse TRPC4, confirmation, cell-based, Fluo-4, HEK293 TRPC4beta/mu-opioid (AID 2555;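 active means primary screen hit whose calcium fluorescence ratio, in both repeats, exceeds the weak agonist control mean by 3 SD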). As to conditions: DAMGO EC20, Fluo-4 calcium flux, at 10 µM; hits give high values.
The target of experiment [5] is Short transient receptor potential channel 4 (Mus musculus) (UniProt Q9QUQ5). Description: inhibitors of mouse TRPC4 channel, confirmation, cell-based, Fluo4, HEK293 TRPC4beta/mu-opioid (AID 2636). The note with it: DAMGO, Fluo4 calcium flux, at 10 µM; hits give high values.
Short transient receptor potential channel 4 (Mus musculus), sequence (Q9QUQ5 whole entry, looked up): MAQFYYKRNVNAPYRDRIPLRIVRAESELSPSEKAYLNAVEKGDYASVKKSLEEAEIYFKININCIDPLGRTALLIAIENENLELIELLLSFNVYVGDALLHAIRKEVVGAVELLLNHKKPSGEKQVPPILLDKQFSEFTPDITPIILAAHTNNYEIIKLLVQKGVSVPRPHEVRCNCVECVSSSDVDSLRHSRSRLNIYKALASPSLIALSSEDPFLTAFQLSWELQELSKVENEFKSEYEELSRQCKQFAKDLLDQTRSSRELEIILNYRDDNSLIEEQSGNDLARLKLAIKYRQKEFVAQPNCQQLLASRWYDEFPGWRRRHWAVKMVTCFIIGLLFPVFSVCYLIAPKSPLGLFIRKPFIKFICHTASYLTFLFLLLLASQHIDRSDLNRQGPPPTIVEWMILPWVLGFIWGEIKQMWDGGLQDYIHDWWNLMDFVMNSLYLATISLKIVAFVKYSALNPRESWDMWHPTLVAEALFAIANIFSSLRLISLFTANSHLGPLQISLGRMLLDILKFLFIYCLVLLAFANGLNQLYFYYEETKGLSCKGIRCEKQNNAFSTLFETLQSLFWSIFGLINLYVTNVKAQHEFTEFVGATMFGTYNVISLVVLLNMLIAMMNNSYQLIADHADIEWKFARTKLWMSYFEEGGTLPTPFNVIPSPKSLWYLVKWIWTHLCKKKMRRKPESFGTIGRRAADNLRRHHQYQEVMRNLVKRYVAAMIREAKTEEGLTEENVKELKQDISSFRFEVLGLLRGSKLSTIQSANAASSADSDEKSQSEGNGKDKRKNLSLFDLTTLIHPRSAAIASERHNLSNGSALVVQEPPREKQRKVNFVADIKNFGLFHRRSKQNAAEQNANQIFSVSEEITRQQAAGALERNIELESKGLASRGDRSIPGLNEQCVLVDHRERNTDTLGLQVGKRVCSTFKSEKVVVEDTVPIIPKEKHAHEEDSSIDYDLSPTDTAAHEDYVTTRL
For experiment [6] the target is unchanged. Description: inhibitors of mouse TRPC4 channel, confirmation, cell-based, second round, Fluo4, HEK293 TRPC4beta/mu-opioid, 1 µM (AID 2637;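 active means calcium signal ratio cut to more than 3 SD under the fully stimulated control mean yet still positive, in both repeats and the primary screen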). The note with it: Fluo4 calcium flux, DAMGO, at 1 µM; hits give high values.
Experiment [7] has the same target. Description: mouse TRPC4 channel activators, dose response, cell-based, HEK293 TRPC4/mu-opioid, Fluo-4 calcium (AID 434937;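 active means primary screen activator hit with a dose response curve and TRPC4 channel activation at any tested dose; inactive means no activation, no dose response, or not a primary hit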).
Experiment [8] shares this target. Description: TRPC4 positive allosteric modulators, dose response, cell-based, HEK293 TRPC4/mu-opioid, Fluo-4 calcium, EC20 DAMGO (AID 434941;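 active means earlier screen potentiator hit that boosts the TRPC4 ion channel at some dose, with a dose response; inactive means no potentiation, no dose response, or not a prior hit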;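 further: calcium entry triggered by an EC20 dose of DAMGO at the co-expressed mu-opioid receptor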).
Experiment [9] shares this target. Briefly: mouse TRPC4 channel inhibitors, dose response, cell-based, HEK293 TRPC4/mu-opioid, Fluo-4 calcium (AID 434942;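 active means primary screen inhibitor hit that blocks the TRPC4 channel at some tested dose, yielding a dose curve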).
The target of experiment [10] is Short transient receptor potential channel 6 (Mus musculus) (UniProt Q61143). Description: inhibition of mouse TRPC6 channel, confirmation, selectivity assay for TRPC4 inhibitor project, cell-based, HEK293, membrane potential dye, duplicate (AID 434948;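 active means active in primary screen and both duplicates, each dropping signal beyond three positive-control SD with fluorescence still positive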). The note with it: HEK293 TRPC6, membrane potential dye fluorescence, at 10 µM, stimulated with maximal-effect acetylcholine; hits give high values.
Short transient receptor potential channel 6 (Mus musculus), sequence (Q61143 whole entry, looked up): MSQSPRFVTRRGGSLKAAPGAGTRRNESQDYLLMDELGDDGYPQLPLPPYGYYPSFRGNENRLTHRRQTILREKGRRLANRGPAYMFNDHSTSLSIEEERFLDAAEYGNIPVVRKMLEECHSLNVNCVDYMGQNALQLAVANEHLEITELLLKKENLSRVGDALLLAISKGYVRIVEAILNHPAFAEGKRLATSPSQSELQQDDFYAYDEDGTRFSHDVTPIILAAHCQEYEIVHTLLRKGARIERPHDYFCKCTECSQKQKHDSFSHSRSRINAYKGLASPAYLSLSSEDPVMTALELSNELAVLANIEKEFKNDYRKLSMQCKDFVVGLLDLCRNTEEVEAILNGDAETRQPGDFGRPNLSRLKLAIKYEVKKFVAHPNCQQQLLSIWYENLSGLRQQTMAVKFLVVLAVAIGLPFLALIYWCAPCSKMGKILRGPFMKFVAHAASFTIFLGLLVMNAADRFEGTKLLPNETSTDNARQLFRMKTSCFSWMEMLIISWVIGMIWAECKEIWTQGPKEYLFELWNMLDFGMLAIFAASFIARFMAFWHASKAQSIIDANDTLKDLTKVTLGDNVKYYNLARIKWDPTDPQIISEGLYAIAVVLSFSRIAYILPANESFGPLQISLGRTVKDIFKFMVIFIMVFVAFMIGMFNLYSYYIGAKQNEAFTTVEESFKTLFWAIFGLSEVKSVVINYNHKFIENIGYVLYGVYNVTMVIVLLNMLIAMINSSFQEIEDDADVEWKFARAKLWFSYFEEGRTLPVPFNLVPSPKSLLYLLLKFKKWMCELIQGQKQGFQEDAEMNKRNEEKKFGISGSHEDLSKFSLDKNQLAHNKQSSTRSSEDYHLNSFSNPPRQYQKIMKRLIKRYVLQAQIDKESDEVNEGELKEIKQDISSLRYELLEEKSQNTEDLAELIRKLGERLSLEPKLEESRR

The target is the same in experiment [11]. Description: activation of mouse TRPC6 channel, confirmation, selectivity assay for TRPC4 activator project, cell-based, HEK293, membrane potential dye, duplicate (AID 434950;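 active means membrane potential signal rise above negative control mean plus 3 SD in both duplicates, also active in the earlier TRPC4 screen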;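 on activation: 0% = buffer only wells and 100% = acetylcholine maximal-effect wells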). As to conditions: HEK293 TRPC6, membrane potential fluorescence, at 10 µM; hits give high values.
Experiment [12] shares this target. Briefly: TRPC6 potentiation by TRPC4 potentiator hits, confirmation, selectivity assay for TRPC4 potentiator project, HEK293 cells, membrane potential dye, duplicate (AID 434952;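 active means compound raising the membrane signal above positive-control mean plus 3 SD in both repeats, and a primary screen hit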). As to conditions: HEK293 TRPC6, membrane potential dye fluorescence, at 10 µM, maximal acetylcholine added after compound; hits give high values.
Experiment [13] addresses Short transient receptor potential channel 4 (Mus musculus) (UniProt Q9QUQ5). Briefly: calcium flux activators in TRPC4/5HT1a cells, counter-screen for TRPC4 activator project, cell-based, second counter screen, HEK293 TRPC4/5HT1a, Fluo-4 (AID 434977;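 active means calcium signal rise above buffer-control mean plus 5 SD in both duplicates, and also a hit in the primary screen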). The note with it: Fluo-4 calcium flux, at 10 µM; hits give high values.
Experiment [14] in a line: calcium flux inhibitors in TRPC4/5HT1a cells, confirmation, counter-screen for TRPC4 inhibitor project, cell-based, second counter screen, HEK293 TRPC4/5HT1a, Fluo-4 (AID 434978;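 active means primary screen active whose calcium signal fell more than 3 SD beyond the full-serotonin control mean in both duplicate plates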;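 further: serotonin given first at submaximal then at maximal dose after compound preincubation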). The note with it: Fluo-4 calcium flux, at 10 µM, serotonin added to trigger calcium flux; hits give high values.
Experiment [15] relates to TRPC4 (mouse), co-expressed with 5HT1a in HEK293. Description: calcium flux potentiators in TRPC4/5HT1a cells, confirmation, counter-screen for TRPC4 potentiator project, cell-based, second counter screen, HEK293 TRPC4/5HT1a, Fluo-4 (AID 434979;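 active means signal rise over 3 SD above mean of control wells given weak agonist, in both repeats and first screen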). The note with it: Fluo-4 calcium flux, at 10 µM, serotonin added at its EC20 dose; hits give high values.
The nature of experiment [16]: calcium flux activation in mu-opioid HEK293 cells, confirmation, counter-screen for TRPC4 activator project, cell-based, HEK293 mu-opioid receptor line (AID 449723;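 active means hit in primary screen, with calcium signal over 5 SD above buffer well mean in both duplicates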;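 further: counter screen cells carry the mu-opioid receptor alone and lack TRPC4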). The note with it: Fluo-4 calcium fluorescence, at 10 µM; hits give high values.
The nature of experiment [17]: calcium flux enhancement in mu-opioid HEK293 cells, confirmation, counter-screen for TRPC4 allosteric potentiator project, cell-based, HEK293 mu-opioid receptor line (AID 449724;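 active means calcium signal rise more than 3 SD above the low-dose agonist control mean, in both duplicate plates and the primary screen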;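 further: HEK293 cells carrying mu-opioid receptor only with no TRPC4 channel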). The note with it: Fluo-4 calcium flux, at 10 µM, compound added before EC20 DAMGO stimulus; hits give high values.

Consider `CCn1c(CN2CCN(C(c3ccccc3)c3ccccc3)CC2)nc2c1c(=O)n(C)c(=O)n2C`, for which the result in experiment [1], in experiment [2], in [3], in [4], in experiment [5] and in experiment [6] was inactive. For the same compound, the outcome in experiment [7], in experiment [8], in experiment [9], in [10], in [11] and in [12] was inactive. Moreover, the outcome in experiment [13], in experiment [14], in [16] and in [17] was inactive. Besides, the potentiation in experiment [15] was 18.4% (active).
Regarding `O=c1oc2ccccc2c(O)c1/C=C1\C=Nc2ccccc21`, the result in experiment [1], in experiment [2], in [3], in experiment [4], in experiment [5] and in experiment [6] was inactive. Moreover, the result in [7], in [8], in [9], in experiment [10], in experiment [12] and in [13] was inactive. In addition, the result in experiment [14], in experiment [15], in experiment [16] and in experiment [17] was inactive. Moreover, in experiment [11], the activation is 32.5% (active).
On to `Cc1cc(OCCN2CCCC2)ccc1[N+](=O)[O-]`, for which the result in experiment [1], in [2], in experiment [5], in [6], in experiment [7] and in experiment [8] was inactive. Moreover, the outcome in [9], in experiment [10], in experiment [11], in experiment [12], in [13] and in experiment [14] was inactive. In addition, the outcome in [16] and in experiment [17] was inactive. Besides, the results for the potentiation in experiment [3], in [4] and in experiment [15] were 11% (active), 11% (active) and 13.9% (active), respectively.
`CCOC(=O)C1NN=C(C(=O)c2ccccc2)C1c1ccc(Cl)cc1` (stereo not given): the outcome in experiment [1], in experiment [2], in experiment [3], in [4], in [5] and in experiment [6] was inactive. For the same compound, the outcome in experiment [7], in experiment [8], in [9], in experiment [10], in experiment [11] and in experiment [12] was inactive. In addition, the result in experiment [13], in [14], in experiment [15], in experiment [16] and in experiment [17] was inactive.
Regarding `CN(CCNS(=O)(=O)c1ccc2c(c1)oc(=O)n2C)Cc1ccccc1`, the result in [1], in experiment [2], in [3], in experiment [5], in [6] and in experiment [7] was inactive. In addition, the outcome in experiment [8], in experiment [9], in [10], in experiment [11], in experiment [12] and in experiment [13] was inactive. Besides, the outcome in [14], in experiment [16] and in [17] was inactive. Further, the potentiation in [4] was 8% (active); in experiment [15] it was 13.7% (active).
`CCOc1cc2[nH]c(=S)n(C3CC3)c(=O)c2cc1OCC`: the outcome in experiment [1], in experiment [2], in [3], in experiment [4], in experiment [5] and in [6] was inactive. Moreover, the result in experiment [7], in experiment [8], in experiment [9], in experiment [10], in experiment [11] and in [12] was inactive. The result in experiment [13], in experiment [14], in [15], in experiment [16] and in experiment [17] was inactive.
As for `COc1ccc(CNC(=O)C(C)NCc2ccc(S(N)(=O)=O)cc2)cc1` (stereo not given), the outcome in [1], in experiment [2], in experiment [3], in experiment [4], in experiment [5] and in experiment [6] was inactive. Besides, the result in experiment [7], in experiment [8], in experiment [9], in experiment [10], in [11] and in [12] was inactive. Besides, the outcome in [13], in [14], in experiment [15], in experiment [16] and in [17] was inactive.
Consider `Cc1cccc(NC(=O)c2cc([N+](=O)[O-])ccc2N2CCN(C)CC2)c1`, for which the outcome in experiment [1], in experiment [2], in [3], in [4], in experiment [5] and in experiment [6] was inactive. In addition, the result in experiment [7], in [8], in [9], in experiment [10], in experiment [11] and in [12] was inactive. Also, the outcome in [13], in experiment [14], in [16] and in experiment [17] was inactive. Moreover, in [15], the potentiation was 18.8% (active).
On to `C(#Cc1ccccc1)C[N+]1(CC#Cc2cccc3ccccc23)CCCC1`, for which the outcome in experiment [1], in experiment [2], in experiment [3], in [4], in experiment [5] and in [6] was inactive. For the same compound, the result in experiment [7], in experiment [8], in experiment [9], in experiment [10], in experiment [11] and in experiment [12] was inactive. Further, the outcome in experiment [13], in [14], in [15], in experiment [16] and in experiment [17] was inactive.
As to `COc1ccc(NC(C)=O)cc1NC(C)C(=O)Nc1cc(C(F)(F)F)ccc1N1CCOCC1` (stereo not given), the result in experiment [1], in experiment [2], in [3], in [4], in experiment [5] and in experiment [6] was inactive. Besides, the outcome in experiment [7], in experiment [8], in [9], in experiment [10], in [11] and in [12] was inactive. In addition, the result in experiment [13], in experiment [14], in [16] and in experiment [17] was inactive. In [15], the potentiation is 14.5% (active).
As for `Clc1ccc2[nH]c3c(c2c1)CNCC3`, the outcome in experiment [1], in experiment [2], in experiment [5], in [6], in [7] and in experiment [8] was inactive. For the same compound, the result in [9], in experiment [10], in experiment [11], in [12], in experiment [13] and in experiment [14] was inactive. For the same compound, the outcome in experiment [15], in experiment [16] and in experiment [17] was inactive. The potentiation is 10% (active) in experiment [3] and 12% (active) in experiment [4].
`O=C(OCC(=O)N1CCOCC1)c1cccc(S(=O)(=O)N2CCCc3ccccc32)c1`: the outcome in experiment [1], in experiment [2], in experiment [3], in experiment [4], in experiment [5] and in experiment [6] was inactive. In addition, the outcome in experiment [7], in experiment [8], in experiment [9], in [10], in experiment [11] and in experiment [12] was inactive. In addition, the result in experiment [13], in experiment [14], in experiment [16] and in experiment [17] was inactive. The potentiation in [15] was 10.2% (active).
For the compound `COc1ccccc1NC(=O)CSc1n[nH]c(-c2ccccn2)n1`, the outcome in experiment [1], in experiment [2], in experiment [3], in experiment [4], in experiment [5] and in experiment [6] was inactive. For the same compound, the result in [7], in experiment [8], in experiment [9], in experiment [10], in [11] and in experiment [12] was inactive. Moreover, the outcome in [13], in experiment [14], in experiment [15], in experiment [16] and in [17] was inactive.
On to `Cn1c(/N=C/c2ccccc2[N+](=O)[O-])nc2ccccc21`, for which the outcome in experiment [1], in experiment [2], in experiment [3], in experiment [4], in [5] and in experiment [6] was inactive. The result in experiment [7], in experiment [8], in experiment [9], in experiment [10], in experiment [11] and in experiment [12] was inactive. In addition, the result in [13], in [14], in experiment [16] and in experiment [17] was inactive. Besides, the potentiation in experiment [15] was 11.9% (active).
Regarding `CCc1c(C)nc2c(-c3ccccc3)c(C)nn2c1Nc1ccc(NC(C)=O)cc1`, the outcome in experiment [1], in experiment [2], in experiment [3], in experiment [5], in experiment [6] and in [7] was inactive. Besides, the result in [8], in [9], in [10], in experiment [11], in experiment [12] and in experiment [13] was inactive. Also, the outcome in experiment [14], in experiment [16] and in experiment [17] was inactive. In addition, the figures for the potentiation in experiment [4] and in [15] were 14% (active) and 74% (active), respectively.
